D1 antagonist = antagonists of human D1 dopamine receptor. P21728. HEK293 TREx D1 cells, calcium flux, dopamine EC80; hits give low values. activity change, negative = inhibition, % at 10 µM. 3.2% of 360,000 active. AID 504652; in the data active = activity change below about -30%; also: % is scaled to controls: 0 for no effect and ±100 for the full control effect
Target sequence (P21728 whole entry, looked up): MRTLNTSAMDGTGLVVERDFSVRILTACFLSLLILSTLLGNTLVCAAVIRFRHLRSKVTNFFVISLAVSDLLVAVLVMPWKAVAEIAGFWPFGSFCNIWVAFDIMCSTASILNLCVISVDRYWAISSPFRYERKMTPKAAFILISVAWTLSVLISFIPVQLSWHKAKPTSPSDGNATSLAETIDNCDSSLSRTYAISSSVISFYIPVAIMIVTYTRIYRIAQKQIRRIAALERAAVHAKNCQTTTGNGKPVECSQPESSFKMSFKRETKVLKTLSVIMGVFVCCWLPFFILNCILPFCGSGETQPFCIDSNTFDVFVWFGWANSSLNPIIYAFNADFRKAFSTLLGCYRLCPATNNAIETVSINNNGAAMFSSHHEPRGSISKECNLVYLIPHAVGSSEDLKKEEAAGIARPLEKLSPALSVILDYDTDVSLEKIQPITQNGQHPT
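After overnight tetracycline induction at 30 C, force-coupled D1 HEK293 cells took up a no-wash calcium dye at room temperature. Compounds were added and monitored 180 s, and the response to EC80 dopamine was then recorded.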
TRHR ag = agonists of human TRH receptor; TRHR cells, calcium flux fluo-8, FDSS agonist mode; activation, % at 2 µM; 0.18% of 360,000 active; AID 493084; also: 0% is about no effect
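TRHR-expressing cells, plated overnight in medium with 10% serum, were loaded with fluo-8 calcium dye at room temperature. After a 10 s baseline, library compound was pin-added and calcium release was recorded kinetically (ex 480/em 530) as agonist response.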
D1 agonist = human D1 receptor agonism; P21728; HEK293 T-REx D1 cells, calcium flux, agonist mode; 1% of 360,000 active; activation, % at 2 µM; AID 504660; also: 0% is about no effect
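Agonism was scored from calcium flux recorded over 180 s (1 read/s) after pintool compound addition, following a 10-cycle baseline. Cells were inducible force-coupled HEK293 TREx D1, plated overnight at 30 C and loaded with no-wash calcium dye.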
TRHR enhancer = allosterically enhances the human TRH receptor | P34981 | TRHR cells, fluo-8 calcium fluorescence, EC20 TRH enhancement | enhancement, % at 2 µM | 0.66% of 360,000 active; in the data active = enhancement above about 30%; also: 0% is about no effect
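Enhancer read-out: after compound pinning and an initial kinetic agonist-mode read, an EC20 of TRH (10 nM final) was injected and fluo-8 calcium signal (Ex 480/Em 530) followed at 1 s/cycle for 100 cycles in TRHR-expressing cells.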
D1 potentiator = enhances dopamine response at the human D1 receptor; 0.036% of 360,000 active; P21728; potentiation, % at 10 µM; HEK293 TREx D1 cells, calcium flux, dopamine EC20 potentiation; in the data active = potentiation above about 30%; also: 0% is about no effect
Active calls of the source: *. Sampled rows, rich in hits. Any-hit rate of the full collection: about 4.6%. Rule as the data show it, unless noted: active = activation above about 30%; inactive = the rest.

Results for CCS(=O)(=O)N1CC(=O)N(c2ccc(C)c(C)c2)C(C)(C(=O)NC2CCCCC2)C1 (configuration not stated) ?
D1 antagonist: -20.2; TRHR ag: -0.2; D1 agonist: -2.5; TRHR enhancer: 42.3*; D1 potentiator: 0.8

Results for Cc1nc2ccccc2cc1OCc1ccc(Cl)cc1 ?
D1 antagonist: -12.2; TRHR ag: 0.1; D1 agonist: 11.5; TRHR enhancer: 2.8; D1 potentiator: 5.6

Results for Cc1ccc(OCCCCn2c(-c3ccc(Cl)cc3)nc3ccccc3c2=O)cc1 ?
D1 antagonist: -3.5; TRHR ag: -0.2; D1 agonist: 2.5; TRHR enhancer: 12.1; D1 potentiator: -1.7

How did NC(=O)c1ccsc1NC(=O)COC(=O)Cc1c[nH]c2ccccc12 do in these assays?
D1 antagonist: -34.1*; TRHR ag: 0.4; D1 agonist: 14.4; TRHR enhancer: 3.0; D1 potentiator: -9.8

Results for COc1cc(Cl)c(C)cc1NC(=O)c1cc2c(s1)-c1c(C)cccc1OC2 ?
D1 antagonist: 7.7; TRHR ag: -0.4; D1 agonist: -0.8; TRHR enhancer: -16.9; D1 potentiator: -3.7

How did Cc1nn(-c2ccc(N3CCCC3)nn2)c(C)c1CCC(=O)N1CCN(c2ccc(F)cc2)CC1 do in these assays?
D1 antagonist: -6.3; TRHR ag: -0.6; D1 agonist: 0.3; TRHR enhancer: 7.4; D1 potentiator: -7.8

Results for CCN(CC)CC(O)Cn1c(C)c(-c2ccccc2)c2cc([N+](=O)[O-])ccc21 (configuration not stated) ?
D1 antagonist: 2.1; TRHR ag: 3.9; D1 agonist: 34.4*; TRHR enhancer: 1.5; D1 potentiator: -7.6

How did CCC(=O)N1CCc2cc(Br)cc(S(=O)(=O)N3CCCC(C(=O)NCc4cccc(OC)c4)C3)c21 (configuration not stated) do in these assays?
D1 antagonist: -30.7*; TRHR ag: -1.0; D1 agonist: 2.6; TRHR enhancer: 15.9; D1 potentiator: -1.1

What do the screens show for `CCCN(CCC)C(=O)CN1C(=O)CSc2ccc(S(=O)(=O)N3CCC(C)CC3)cc21`?
D1 antagonist: -90.7*; TRHR ag: 4.0; D1 agonist: 3.1; TRHR enhancer: -4.8; D1 potentiator: -5.2

How did Cc1noc(C)c1S(=O)(=O)N1CCN(c2ccc(Cl)cc2)CC1 do in these assays?
D1 antagonist: 0.6; TRHR ag: -0.2; D1 agonist: -0.1; TRHR enhancer: -4.6; D1 potentiator: 0.9

How did Cn1c(=O)c2c(nc(SCC(=O)Nc3ccc(F)cc3)n2Cc2ccccc2F)n(C)c1=O do in these assays?
D1 antagonist: 8.5; TRHR ag: -4.4; D1 agonist: 0.5; TRHR enhancer: -0.8; D1 potentiator: -2.4

Results for CC(=O)Nc1c(C)nn(-c2ccccc2)c1N1CCC(C(=O)NCc2ccc(Cl)cc2)CC1 ?
D1 antagonist: 4.4; TRHR ag: -0.1; D1 agonist: 0.9; TRHR enhancer: -4.2; D1 potentiator: 2.4

How did COc1ccc(NC(=O)CN(c2ccc([N+](=O)[O-])cc2)S(=O)(=O)c2ccccc2)cc1 do in these assays?
D1 antagonist: 3.1; TRHR ag: -1.0; D1 agonist: 32.7*; TRHR enhancer: 1.4; D1 potentiator: -11.3

How did COc1ccccc1CNC(=O)c1nn(C)c2c1CS(=O)(=O)c1ccccc1-2 do in these assays?
D1 antagonist: -27.8; TRHR ag: -1.0; D1 agonist: 2.5; TRHR enhancer: -19.1; D1 potentiator: -10.8

What do the screens show for `COc1cc(NC(=O)C2CCN(S(=O)(=O)Cc3ccccc3)CC2)c(OC)cc1Cl`?
D1 antagonist: -4.2; TRHR ag: -0.5; D1 agonist: -2.6; TRHR enhancer: -1.7; D1 potentiator: -2.1

Results for O=C(Cn1cncn1)NCc1ccccc1Br ?
D1 antagonist: -8.3; TRHR ag: 1.0; D1 agonist: 1.8; TRHR enhancer: -1.3; D1 potentiator: -3.5

Results for CCCCc1nc(SCc2ccc([N+](=O)[O-])cc2)n[nH]1 ?
D1 antagonist: -30.1*; TRHR ag: -0.3; D1 agonist: 1.2; TRHR enhancer: -3.0; D1 potentiator: -0.9

What do the screens show for `CCOC(=O)Nc1ccccc1C(=O)Nc1cc(C)cc(C)c1`?
D1 antagonist: -24.4; TRHR ag: -1.3; D1 agonist: 2.5; TRHR enhancer: 0.0; D1 potentiator: -3.7

How did Cc1cc(C)n(CCCN2CCC(C(=O)Nc3cccc(-c4cccc(F)c4)c3)CC2)n1 do in these assays?
D1 antagonist: -57.7*; TRHR ag: 1.2; D1 agonist: 34.0*; TRHR enhancer: -3.0; D1 potentiator: -7.6
